The source of these data is PubChem BioAssay (NCATS).

A short description of assay [1]: Validation of Assay for Modulators of Lamin A Splicing (AID 1459; active = well fitted curve in the direction sought with a large enough effect in the signal ratio; the % refers to the signal ratio;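 also: cells exposed to compound for two days before reading; 0% is about no effect; ratio rise marks activators and ratio drop marks inhibitors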). The settings on record: Lamin A splicing dual RFP/GFP fluorescence reporter; series mostly up to 9.22 µM. The gist of the method:
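S3 HeLa cells stably expressing a lamin A-EGFP splicing minigene and DsRed2 were seeded at 600 cells/well in Opti-MEM with 2% FBS, pin-dosed, and incubated 48 hrs at 37 °C, 5% CO2. Laser-scanning cytometry (488 nm) gave GFP/RFP total intensity ratio.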

The target of assay [2] is Endonuclease 4 (Escherichia coli (strain K12)) (UniProt P0A6C1). The assay is described as follows: Counterscreen for APE1 Inhibitors: qHTS Validation Assay for Inhibitors of Endonuclease IV (AID 1708). Also: % is scaled to controls: 0 for no effect and ±100 for the full control effect. The settings on record: E. coli endonuclease IV, DNA cleavage fluorescence; series mostly up to 57.1 µM. The gist of the method: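 E. coli EndoIV at 2 nM final, preincubated 15 min at room temperature with compound, then 50 nM TAMRA/BHQ-2 THF abasic-site duplex added. Buffer: 50 mM Tris-HCl pH 7.5, 50 mM NaCl, 2 mM MgCl2, 1 mM DTT, 0.01% Tween-20. Kinetic fluorescence increase, third minus first read.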

A short description of assay [3]: qHTS for differential inhibitors of proliferation of Plasmodium falciparum line GB4 (AID 1816).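 Also: parasite growth measured after 72 h incubation.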 Also: potency is read from the fitted curve at half-maximal effect. The following applies: Potency: Plasmodium falciparum GB4 proliferation inhibition; series mostly up to 28.7 µM. (In general: qHTS replaces the single test concentration by a dilution series.)
Assay [4] in a line: qHTS for differential inhibitors of proliferation of Plasmodium falciparum line 3D7 (AID 1876). Also: potency is read from the fitted curve at half-maximal effect. The settings on record: P. falciparum 3D7 proliferation inhibition; series mostly up to 28.7 µM.
The nature of assay [5]: qHTS Assay for Modulators of Human Peripheral Myelin Protein 22 (PMP22) Expression/Activity (AID 1967; active = well fitted curve in the direction sought with a large enough effect in the signal ratio; the % refers to the signal ratio;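 also: 0% = untreated cells and 100% end not stated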). The settings on record: Cell-based PMP22 reporter, dual-color luciferase ratio, mouse Pmp22 promoter in mouse Schwann cells; series mostly up to 115 µM. Summed up:
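MSC80 mouse Schwann cells stably carrying Pmp22 promoter–green click beetle luciferase plus EF-alpha–red luciferase control were dosed for 24h at 37 °C. Dual-colour luminescence was filter-overlap corrected; %Activity came from green/red ratio versus untreated cells.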

Assay [6] has as its target RecQ-like DNA helicase BLM (Homo sapiens) (UniProt P54132). As to the kind of experiment: qHTS Validation Assay for Inhibitors of Bloom's syndrome helicase (BLM) (AID 2364).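 Also: plate controls were DMSO vehicle for no effect and enzyme-free control for full effect.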 The following applies: BLM helicase DNA unwinding, fluorescence, in vitro; series mostly up to 57.1 µM. Summed up:
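50 nM BLM preincubated 15 min at room temperature with compound in pH 8.0 Tris buffer containing 2.5 ug/ml poly(dI-dC); started with 200 nM TAMRA/BHQ-2 forked duplex and 2 mM ATP (final). Unwinding read as TAMRA fluorescence increase, two reads 2 h apart.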

The nature of assay [7]: Validation screen for inhibitors of Lassa infection (AID 463096; calls by dose curve; also: % is scaled to controls: 0 for no effect and ±100 for the full control effect). The settings on record: Lassa virus infection, cell-based; series mostly up to 46.1 µM.
Assay [8] can be described thus: Validation screen for small molecules that induce DNA re-replication in MCF 10A normal breast cells (AID 463097). Also: 0% is about no effect; nearly all actives have a fitted effect of over 60% in size. The settings on record: MCF 10A cells, DNA re-replication phenotype imaging; series mostly up to 46.1 µM. The gist of the method:
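Readout: Hoechst nuclear fluorescence intensity, 405 ex / 500-530 em, by scanning plate imager; re-replication scored as increase in nuclei with elevated DNA content. Cells exposed to compound 48 hr, 37 C, 5% CO2 beforehand.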

Assay [9] has as its target Galactokinase (Homo sapiens) (UniProt P51570). As to the kind of experiment: qHTS Validation Assay for Inhibitors of Human Galactokinase (GALK) (AID 493189). Also: 0% is about no effect. The settings on record: purified human GALK enzyme activity, qHTS 7-point titration; series mostly up to 57.5 µM. Summed up:
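GALK (5 nM) with 35 uM ATP and 100 uM galactose in HEPES pH8.0, MgCl2, NaCl, DTT, BSA; 1 h at room temperature. Residual ATP read by Kinase-Glo Plus luminescence after 10 min.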

Assay [10] in a line: Validation screen for small molecules that induce DNA re-replication in SW480 colon adenocarcinoma cells (AID 504364). Also: 0% is about no effect. The following applies: DNA re-replication phenotype (high-content imaging); series mostly up to 46.1 µM. The gist of the method: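 SW480 cells (250/well) exposed 48 h at 37 C, 5% CO2, then Hoechst-stained 40 min. Nuclear DNA content imaged by fluorescence scanning (405 nm excitation, 500-530 nm emission); re-replication scored as increased nuclei with elevated intensity.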

Assay [11] deals with Voltage-gated inwardly rectifying potassium channel KCNH2 (Homo sapiens) (UniProt Q12809). As to the kind of experiment: qHTS Assay for Small Molecule Inhibitors of the Human hERG Channel Activity (AID 588834).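 Also: lower thallium flux fluorescence means stronger hERG block; nearly all actives have a fitted effect of over 50% in size.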 Also: potency is read from the fitted curve at half-maximal effect. The settings on record: U2OS BacMam hERG, FluxOR thallium flux fluorescence; series mostly up to 46.1 µM. The gist of the method:
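U2OS cells transduced with hERG via BacMam (MOI ~100), plated 2000/well, loaded with FluxOR thallium dye, compound ~10 min, then stimulation buffer; fluorescence decrease read kinetically; AC50 from Hill fits.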

Assay [12] in a line: qHTS Assay for Identification of Small Molecule Antagonists for Thrombopoietin (TPO) Signaling Pathway (AID 918). Also: potency is read from the fitted curve at half-maximal effect; nearly all actives have a fitted effect of over 60% in size. The following applies: TPO-dependent cell signaling reporter, antagonist mode. Summed up:
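Murine Ba/F3 cells expressing human TPO receptor and a Glycoprotein IIb promoter-luciferase reporter, IL-3-starved overnight, treated with compound plus TPO at EC50 (26 pM final). After 24 h at 37 C, luminescence read to detect inhibitors.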

Assay [13] can be described thus: Counterscreen qHTS for small molecule stabilizers of the endoplasmic reticulum resident proteome: GLuc-NoTag assay (AID 1508627). Also: potency is read from the fitted curve at half-maximal effect. The settings on record: Gaussia luciferase NoTag secretion counterscreen, luminescence, thapsigargin 100 nM for final 4 h; series mostly up to 76.4 µM. Summed up: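 SH-SY5Y cells stably expressing constitutively secreted GLuc without SERCaMP tag, exposed to compound for 19 hr, then to 100 nM thapsigargin for 4 hr at 37C. Medium luciferase was read by coelenterazine luminescence without lysis.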

Assay [14] is described as follows: Cell Viability qHTS for small molecule stabilizers of the endoplasmic reticulum resident proteome (AID 1508629).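 Also: compound exposure about 46 h in total before the viability read.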 Also: potency is read from the fitted curve at half-maximal effect.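 As to max response: human SH-SY5Y neuroblastoma cells carrying the GLuc-SERCaMP reporter; % is scaled to controls: 0 for no effect and ±100 for the full control effect.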 The following applies: cell viability counter-screen, 100 nM thapsigargin for final 4 h.
Assay [15] in a line: qHTS Assay for Identification of Small Molecule Agonists for Hypoxia Response Element Signaling Pathway (AID 914; active = well fitted activation curve with a large enough effect in the signal ratio, with a control signal flat, not every such curve was filed as active; the % refers to the signal ratio; also: % of control where 0% means no effect). The settings on record: ME-180 (cervical carcinoma) HRE-bla reporter, beta-lactamase ratio, CoCl2, 17 h; activation: active compounds read high. Summed up:
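Read-out: CCF4 FRET ratio of 460nm to 530nm emission (excitation 405nm) after 2.5 hours at room temperature, taken from HRE-bla ME-180 cells that had been exposed to compound and EC50 CoCl2 for 17 hours.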

A short description of assay [16]: qHTS for differential inhibitors of proliferation of Plasmodium falciparum line W2 (AID 1883).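 Also: parasites grown with compound for 72 h before lysis and staining.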 Also: potency is read from the fitted curve at half-maximal effect. The settings on record: Potency: Plasmodium falciparum W2 proliferation inhibition; series mostly up to 28.7 µM.
A short description of assay [17]: Quantitative high throughput screen for delayed death inhibitors of the malarial parasite plastid, 96 hour incubation (AID 488745). Also: % is scaled to controls: 0 for no effect and ±100 for the full control effect; nearly all actives have a fitted effect of over 70% in size. The settings on record: Plasmodium falciparum growth; series mostly up to 28.7 µM. Summed up:
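Luciferase-expressing P. falciparum in erythrocytes (2% hematocrit, 0.1% parasitemia) incubated with compound for 96 h at 37 C, 5% CO2, in RPMI 1640 with 0.5% Albumax. Growth inhibition read as decreased luminescence.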

The nature of assay [18]: Confirmation and Secondary Assay for Modulators of Hemoglobin Beta Chain Splicing at IVS2 705 locus (AID 930).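 Also: HeLa cells stably expressing the EGFP-705 splicing reporter; GFP fluorescence per well restored by corrected splicing of the IVS2-705 intron in EGFP; % of control where 0% means no effect.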 The following applies: HeLa EGFP-705 splicing reporter, GFP fluorescence, 48 h; series mostly up to 46.1 µM. Summed up: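 HeLa EGFP-705 reporter; 500 cells/well, o/n 37C 5% CO2; cpd 2 d; 488 ex/500-520 em laser scan; total peak GFP intensity/well. Ref: 500 nM […] antisense PNA.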

For assay [19], the target named is Rap guanine nucleotide exchange factor 3 (Homo sapiens) (UniProt O95398). The assay is described as follows: Confirmatory qHTS for antagonist of cAMP-regulated guanine nucleotide exchange factor 3 (EPAC1) (AID 1645880).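 Also: plate controls were DMSO only for no effect and full effect of the ATA control for full effect; nearly all actives have a fitted effect of over 55% in size.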 The following applies: EPAC1 Rap1B-BODIPY-GDP exchange, fluorescence; series mostly up to 115 µM. Summed up:
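Nucleotide exchange uses 100 nM EPAC1, 250 nM RAP1B-BODIPY-GDP and 50 uM GDP, with compounds in a concentration-titration series. After 5 min at room temperature, fluorescence (480 nm ex/540 nm em) is read every 5 min for 30 min. Data are normalized to control ATA and DMSO.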

Assay [20] shares this target. As to the kind of experiment: Confirmatory qHTS for agonist of cAMP-regulated guanine nucleotide exchange factor 3 (EPAC1) (AID 1645881).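 Also: EPAC1 catalysed release of BODIPY-GDP from Rap1B seen as fluorescence loss; nearly all actives have a fitted effect of over 75% in size.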 The settings on record: EPAC1 Rap1B BODIPY-GDP exchange fluorescence, 100% = cAMP control response; series mostly up to 154 µM.

Unmarked numbers belong to inactive results. Results filed as inconclusive are left out. Calls of active or inactive are those of the source. Unless noted, calls follow the shape of the dose curve; as a rule, active = well fitted curve in the direction sought with a large enough effect; inconclusive = small, poorly fitted or top-dose-only effect, or another doubt; inactive = no such curve, though single readings can be large; an effect the other way counts as inactive or inconclusive.

Voltage-gated inwardly rectifying potassium channel KCNH2 (Homo sapiens), sequence (Q12809 whole entry, looked up): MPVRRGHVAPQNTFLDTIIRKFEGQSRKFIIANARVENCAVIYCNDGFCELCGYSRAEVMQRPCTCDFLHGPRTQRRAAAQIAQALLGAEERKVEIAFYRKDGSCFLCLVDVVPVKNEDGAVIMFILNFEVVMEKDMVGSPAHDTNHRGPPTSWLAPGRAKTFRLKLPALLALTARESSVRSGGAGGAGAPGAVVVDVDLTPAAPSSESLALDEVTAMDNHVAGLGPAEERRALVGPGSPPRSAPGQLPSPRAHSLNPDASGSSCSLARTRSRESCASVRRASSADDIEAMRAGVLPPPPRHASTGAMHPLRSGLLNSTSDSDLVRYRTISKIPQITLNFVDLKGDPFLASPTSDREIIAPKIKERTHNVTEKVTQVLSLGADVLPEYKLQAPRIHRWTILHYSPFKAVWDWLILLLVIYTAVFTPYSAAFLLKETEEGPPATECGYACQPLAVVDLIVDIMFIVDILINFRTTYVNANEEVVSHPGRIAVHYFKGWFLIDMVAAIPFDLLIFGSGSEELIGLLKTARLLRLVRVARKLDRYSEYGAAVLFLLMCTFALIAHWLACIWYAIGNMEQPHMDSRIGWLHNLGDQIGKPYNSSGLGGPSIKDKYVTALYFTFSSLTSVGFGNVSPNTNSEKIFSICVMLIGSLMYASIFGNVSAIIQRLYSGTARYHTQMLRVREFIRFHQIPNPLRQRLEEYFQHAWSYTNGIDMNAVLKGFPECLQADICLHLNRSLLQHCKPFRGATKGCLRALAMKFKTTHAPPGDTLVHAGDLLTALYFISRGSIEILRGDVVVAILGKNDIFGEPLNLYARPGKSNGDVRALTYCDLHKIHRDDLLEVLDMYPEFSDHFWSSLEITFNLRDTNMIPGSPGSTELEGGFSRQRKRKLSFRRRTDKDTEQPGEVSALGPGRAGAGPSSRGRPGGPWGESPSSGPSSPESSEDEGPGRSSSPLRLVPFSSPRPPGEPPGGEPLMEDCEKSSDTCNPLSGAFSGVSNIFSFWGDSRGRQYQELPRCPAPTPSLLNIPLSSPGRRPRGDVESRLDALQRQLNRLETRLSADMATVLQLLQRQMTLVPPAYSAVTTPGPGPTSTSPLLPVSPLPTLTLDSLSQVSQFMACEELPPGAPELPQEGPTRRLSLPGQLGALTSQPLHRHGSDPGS
Rap guanine nucleotide exchange factor 3 (Homo sapiens), sequence (O95398 whole entry, looked up): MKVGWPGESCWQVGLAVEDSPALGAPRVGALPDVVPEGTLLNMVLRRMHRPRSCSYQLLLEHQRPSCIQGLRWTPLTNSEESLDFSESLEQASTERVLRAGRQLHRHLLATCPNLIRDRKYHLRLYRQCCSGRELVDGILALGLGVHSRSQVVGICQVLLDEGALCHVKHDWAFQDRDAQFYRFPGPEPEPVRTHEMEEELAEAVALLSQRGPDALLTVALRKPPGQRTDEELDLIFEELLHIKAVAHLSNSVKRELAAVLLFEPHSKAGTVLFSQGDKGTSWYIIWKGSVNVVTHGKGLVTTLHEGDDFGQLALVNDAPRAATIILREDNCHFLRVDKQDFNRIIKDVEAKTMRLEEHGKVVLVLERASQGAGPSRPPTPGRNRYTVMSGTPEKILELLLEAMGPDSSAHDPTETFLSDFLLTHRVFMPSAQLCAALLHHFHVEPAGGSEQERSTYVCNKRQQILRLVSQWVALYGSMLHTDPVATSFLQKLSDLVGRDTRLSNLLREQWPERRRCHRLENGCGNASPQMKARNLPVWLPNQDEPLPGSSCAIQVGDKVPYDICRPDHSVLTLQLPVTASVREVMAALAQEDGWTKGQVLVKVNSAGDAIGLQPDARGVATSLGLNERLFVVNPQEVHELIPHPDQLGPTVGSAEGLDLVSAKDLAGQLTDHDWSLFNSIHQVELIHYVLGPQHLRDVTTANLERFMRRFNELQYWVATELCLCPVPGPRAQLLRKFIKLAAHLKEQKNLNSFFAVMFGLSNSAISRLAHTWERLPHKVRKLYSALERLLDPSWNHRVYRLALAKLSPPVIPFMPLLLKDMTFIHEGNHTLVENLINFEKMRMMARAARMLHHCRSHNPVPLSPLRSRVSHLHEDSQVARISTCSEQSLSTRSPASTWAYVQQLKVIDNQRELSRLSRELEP
Galactokinase (Homo sapiens), sequence (P51570 whole entry, looked up): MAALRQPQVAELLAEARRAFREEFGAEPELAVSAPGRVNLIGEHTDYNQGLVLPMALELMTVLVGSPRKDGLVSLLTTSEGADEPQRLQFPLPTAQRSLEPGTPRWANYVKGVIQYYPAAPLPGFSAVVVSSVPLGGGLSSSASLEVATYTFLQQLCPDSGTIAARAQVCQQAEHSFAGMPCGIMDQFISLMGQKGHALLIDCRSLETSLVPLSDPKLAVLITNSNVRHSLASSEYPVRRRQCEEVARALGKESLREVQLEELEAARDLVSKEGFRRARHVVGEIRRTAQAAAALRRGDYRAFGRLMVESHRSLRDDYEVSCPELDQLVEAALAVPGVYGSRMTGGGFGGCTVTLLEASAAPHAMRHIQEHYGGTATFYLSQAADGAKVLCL
RecQ-like DNA helicase BLM (Homo sapiens), sequence (P54132 whole entry, looked up): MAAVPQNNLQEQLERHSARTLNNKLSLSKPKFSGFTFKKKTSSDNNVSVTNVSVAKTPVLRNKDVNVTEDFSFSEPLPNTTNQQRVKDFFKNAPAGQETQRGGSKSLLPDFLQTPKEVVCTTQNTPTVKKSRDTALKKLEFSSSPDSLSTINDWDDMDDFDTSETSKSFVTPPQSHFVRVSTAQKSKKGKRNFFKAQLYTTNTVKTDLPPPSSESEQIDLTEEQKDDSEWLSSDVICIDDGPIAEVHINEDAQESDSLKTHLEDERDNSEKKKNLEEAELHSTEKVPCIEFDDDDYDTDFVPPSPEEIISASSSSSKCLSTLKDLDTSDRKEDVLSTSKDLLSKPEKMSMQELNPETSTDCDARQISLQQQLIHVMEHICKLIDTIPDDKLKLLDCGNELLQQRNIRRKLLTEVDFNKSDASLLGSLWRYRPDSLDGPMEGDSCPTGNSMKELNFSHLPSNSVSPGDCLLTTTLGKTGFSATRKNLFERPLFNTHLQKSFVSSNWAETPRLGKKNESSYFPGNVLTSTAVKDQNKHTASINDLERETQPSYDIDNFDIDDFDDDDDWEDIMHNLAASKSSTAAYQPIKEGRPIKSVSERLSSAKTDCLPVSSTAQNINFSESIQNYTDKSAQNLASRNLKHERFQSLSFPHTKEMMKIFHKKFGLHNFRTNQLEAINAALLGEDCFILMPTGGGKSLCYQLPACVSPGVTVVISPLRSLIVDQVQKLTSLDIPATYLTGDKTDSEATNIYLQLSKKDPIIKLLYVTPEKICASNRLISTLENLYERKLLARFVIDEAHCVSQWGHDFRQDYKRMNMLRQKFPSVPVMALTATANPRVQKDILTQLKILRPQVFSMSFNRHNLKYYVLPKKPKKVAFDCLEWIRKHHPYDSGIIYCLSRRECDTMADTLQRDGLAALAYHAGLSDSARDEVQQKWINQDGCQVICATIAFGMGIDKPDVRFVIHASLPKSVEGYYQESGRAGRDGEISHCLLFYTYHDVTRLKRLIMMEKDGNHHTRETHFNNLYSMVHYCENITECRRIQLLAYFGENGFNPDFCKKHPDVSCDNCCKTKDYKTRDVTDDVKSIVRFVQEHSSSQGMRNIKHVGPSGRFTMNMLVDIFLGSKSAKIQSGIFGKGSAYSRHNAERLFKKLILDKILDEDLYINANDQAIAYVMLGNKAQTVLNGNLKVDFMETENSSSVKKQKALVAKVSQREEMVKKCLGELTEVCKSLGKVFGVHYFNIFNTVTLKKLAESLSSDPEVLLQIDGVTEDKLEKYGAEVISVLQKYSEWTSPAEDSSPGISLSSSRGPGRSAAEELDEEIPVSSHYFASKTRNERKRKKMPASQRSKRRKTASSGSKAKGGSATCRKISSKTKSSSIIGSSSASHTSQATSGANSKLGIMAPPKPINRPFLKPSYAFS

Take `C[N+]1(C)CCc2cc3c(cc2C1C1OC(=O)c2c1ccc1c2OCO1)OCO3` (stereo not drawn): the molecule was called inactive in assay [1], in assay [2], in [5] and in assay [9]. In addition, the Potency result in [3], in [6], in assay [7], in assay [8], in assay [10] and in assay [11] was “inactive” throughout. For the same molecule, the Potency in assay [4] was 8.91 µM (active).
For the molecule `CC(C)[C@@]1(NC(=O)[C@@H]2C[C@H]3c4cccc5[nH]cc(c45)C[C@@H]3N(C)C2)O[C@@]2(O)[C@H]3CCCN3C(=O)[C@H](Cc3ccccc3)N2C1=O`, in [12], the Potency is 10 µM (active). Besides, the Potency entry in [13] is “inactive”. The max response in assay [14] is -30.4%.
Regarding `C=CCN1C[C@H](C)N([C@H](c2ccc(C(=O)N(CC)CC)cc2)c2cccc(O)c2)C[C@H]1C`, the max response in [14] was 8.89%.
Consider `CNc1ccc2oc(C[C@H]3O[C@]4(CC[C@H]3C)O[C@H]([C@H](C)C(=O)c3ccc[nH]3)[C@H](C)C[C@H]4C)nc2c1C(=O)O`, for which the Potency is 3.16 µM (active) in assay [12] and 8.91 µM (active) in [14].
Consider `CCCCCCC[n+]1ccc(-c2cc[n+](CCCCCCC)cc2)cc1`, for which the Potency result in [13] is “inactive”.
The same measure, in the same setting: with `C[C@H]1C[C@H](C)C(=O)[C@@H]([C@H](O)CC2CC(=O)NC(=O)C2)C1` the figure was 1.58 µM (active).
Turning to `C=CCN1CC[C@@]23c4c5ccc(O)c4O[C@H]2/C(=N\N=C2/CC[C@@]4(O)[C@H]6Cc7ccc(O)c8c7[C@@]4(CCN6CC=C)[C@@H]2O8)CC[C@]3(O)[C@@H]1C5`, in assay [15], the activation was 0.657%. Besides, the Potency in [12] is 12.6 µM (active).
`COc1ccc(-n2nc(C(F)(F)F)cc2-c2ccc(Cl)cc2)cc1`: the Potency in assay [3] was 11.2 µM (active); in [16], 10 µM (active). For the same molecule, the Potency entry in [7], in [8], in assay [17] and in assay [10] was “inactive” each time. Also, the molecule was called inactive in assay [9].
As to `C[C@H](N)Cc1c[nH]c2ccc(O)cc12`, the activation in assay [15] was -4.29%.
`CC1OC(=O)C(C(C)C)NC(=O)C(C(C)C)OC(=O)C(C(C)C)NC(=O)C(C)OC(=O)C(C(C)C)NC(=O)C(C(C)C)OC(=O)C(C(C)C)NC(=O)C(C)OC(=O)C(C(C)C)NC(=O)C(C(C)C)OC(=O)C(C(C)C)NC1=O` (stereo not drawn): in assay [18], the outcome was inactive.
`CN1Cc2ccccc2[C@@H]2c3cccc4[nH]cc(c34)C[C@H]21`: the Potency result in assay [19] was “inactive”. Moreover, the molecule was classed as inactive in [20].
Turning to `c1cncc(C2CCCCN2)c1` (stereo not drawn), in assay [18], the outcome was inactive.
Turning to `Cc1o[nH]c(=O)c1C[C@H](N)C(=O)O`, the activation in [15] is 7.13%.
As for `CN1CCc2cc(O)cc3c2C1Cc1ccc(O)c(O)c1-3` (stereo not drawn), the outcome in [2] and in assay [9] was inactive. Moreover, the figures for the Potency in [3], in assay [4] and in [16] were 8.91 µM (active), 11.2 µM (active) and 6.31 µM (active), respectively. Also, the Potency result in assay [6], in [7] and in assay [10] was “inactive” in each case.
On to `CCCn1c(C)c(C(=O)c2cccc3ccccc23)c2ccccc21`, for which the Potency entry in assay [19] was “inactive”. Further, the molecule was called inactive in assay [20].
For the molecule `N#CC(C#N)=Cc1ccc([N+](=O)[O-])c(O)c1`, the call in [2], in assay [5] and in assay [9] was inactive. In addition, the Potency result in assay [3], in assay [16], in assay [7], in [8], in assay [17] and in [10] was “inactive” in each case. For the same molecule, the Potency entry in [11] was “inactive”.
With `Cc1ccc(C[N+](C)(C)C)o1`, the molecule was called inactive in assay [18].
For the molecule `O=C1CS[C@@H](c2ccccc2Cl)c2cc(Cl)ccc2N1`, the Potency result in assay [19] is “inactive”.
As for `C=C(C)CN1CC[C@@]23c4c5ccc(O)c4O[C@H]2c2[nH]c4ccccc4c2C[C@]3(O)[C@@H]1C5`, the result in assay [20] was inactive.
As to `CC(C)(c1ccc(OCC2CO2)cc1)c1ccc(OCC2CO2)cc1` (stereo not drawn), the Potency in [11] was 28.2 µM (active).
